CYP2C19 act – cytochrome P450 2C19 (human) activation; P33261; recombinant CYP2C19, luciferin-H EGE luminescence; active compounds read high; 0 = fully inhibited enzyme, 1 = untreated enzyme; activation factor at 5 µM; 96,000 tested, under 10 active;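 active = activation factor of at least 2 at 5 µM in the primary screen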
CYP2C19 inh – inhibitors of human CYP2C19. 96,000 compounds, 21% hits. CYP2C19 Supersomes, luciferin-H EGE luminescence, 30 min. P33261. inhibition, % at 5 µM. AID 778;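 active = CYP2C19 inhibition above a set limit at 5 µM in the primary screen, cut at about 50% in these data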
CYP2C9 inh – inhibitors of human CYP2C9 | P11712 | CYP2C9 Supersomes, luciferin-H conversion, luminescence | inhibition, % at 5 µM | 96,000 compounds, 20% hits;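 active = blocking of liver enzyme CYP2C9 beyond about 50% at 5 µM, limit read from the data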
CYP2C9 activ – CYP2C9 (human) activation | recombinant CYP2C9, luciferin-H conversion, luminescence; active compounds read high; factor 1 = untreated enzyme, 0 = blocked | AID 1024 | 96,000 compounds, 1.4% hits | activation factor at 5 µM;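 active = activation factor of 2 or more for CYP2C9 at a 5 µM dose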
sEH activator – soluble epoxide hydrolase (human) activation. purified human sEH enzymatic activity, activator screen. activation, % at 2 µM. 91,000 compounds, 0.04% hits. AID 717; in the data active = activation above about 37%
Target sequence (P34913 whole entry, looked up): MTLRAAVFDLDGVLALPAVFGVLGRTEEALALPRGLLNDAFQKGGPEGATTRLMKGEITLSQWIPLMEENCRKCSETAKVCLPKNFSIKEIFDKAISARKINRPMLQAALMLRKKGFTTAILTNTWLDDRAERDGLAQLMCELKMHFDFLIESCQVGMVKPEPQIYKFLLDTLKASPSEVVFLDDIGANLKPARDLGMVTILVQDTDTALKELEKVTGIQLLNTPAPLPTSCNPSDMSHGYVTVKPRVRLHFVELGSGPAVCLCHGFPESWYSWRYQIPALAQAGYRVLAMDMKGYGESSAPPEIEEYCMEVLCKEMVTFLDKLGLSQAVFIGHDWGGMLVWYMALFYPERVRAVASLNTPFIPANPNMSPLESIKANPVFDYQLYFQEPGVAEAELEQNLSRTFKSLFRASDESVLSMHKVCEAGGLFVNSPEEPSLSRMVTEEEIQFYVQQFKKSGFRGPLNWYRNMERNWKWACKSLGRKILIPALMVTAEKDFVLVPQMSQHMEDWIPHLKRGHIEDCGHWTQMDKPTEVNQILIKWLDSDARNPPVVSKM
sEH inhibitor – inhibitors of human soluble epoxide hydrolase | P34913 | 91,000 compounds, 0.34% hits | AID 707 | recombinant human sEH enzymatic activity assay | inhibition, % at 2 µM; in the data active = inhibition above about 80%
Hits are given with their value; n = inactive; x = no result shown. Only some compounds are listed: those with a hit (about 27% of all), similar ones and a draw of the others.

SMILES | CYP2C19 act | CYP2C19 inh | CYP2C9 inh | CYP2C9 activ | sEH activator | sEH inhibitor
CN1CC(=O)N(CC(=O)NCc2ccc3c(c2)OCO3)C1=O | n | n | n | n | n | n
CCOC(=O)Cc1csc(SCc2nc3sc4c(c3c(=O)[nH]2)CCC4)n1 | n | n | n | n | n | n
CCN1CCN(CC(=O)Nc2ccc(C)cc2C)C(=O)C1=O | n | n | n | n | n | n
CCCN(C(=O)c1cccs1)c1nnc(-c2ccncc2)s1 | n | 99.0 | 54.8 | n | n | n
CN(C(=O)c1ccc(S(=O)(=O)NC2CCCC2)cc1)C1CCCCC1 | n | n | n | n | n | n
CCOC(=O)C1CCCN(CCC(=O)Nc2ccc3c(c2)CCC3)C1 (stereo not given) | n | n | n | n | n | n
CS(=O)(=O)c1ccc(Cl)c(S(=O)(=O)NCc2ccccc2)c1 | n | n | n | n | n | n
COc1ccc(NC(=O)/C=C/c2cc(Br)ccc2OC)cc1 | n | n | n | n | n | n
COc1cccc(N=Cc2c(O)n(-c3cccc(C)n3)c(=O)c3ccccc23)c1 | n | 66 | 53 | n | n | n
Nn1c(SCC(=O)N2CCc3ccccc3C2)nnc1-c1cccs1 | n | n | n | n | n | n
O=C(CSc1ccccn1)c1ccc2c(c1)OCO2 | n | 98 | n | n | n | n
Cc1cc(C)c(S(=O)(=O)N(C2=NCCS2)S(=O)(=O)c2c(C)cc(C)cc2C)c(C)c1 | x | x | x | x | n | n
Cc1csc(NC(=O)CSc2nnc(-c3ccoc3C)n2CCc2ccccc2)n1 | n | n | 56.6 | n | n | n
CC(Oc1ccccc1)C(=O)OCC(=O)NC(=O)NCc1ccco1 (stereo not given) | n | n | 52 | n | x | x
CC(C)C(=O)N1CCN(c2ccc(NC(=O)c3ccc4c(c3)OCCO4)cc2Cl)CC1 | n | n | n | n | n | n
CCOc1ccccc1-n1c(COc2ccccc2)nnc1SCC(N)=O | n | n | n | n | n | n
COc1ccc(CC(C(=O)Nc2cc(C)ccc2C)/C(N)=N/O)cc1 (stereo not given) | n | n | n | n | n | n
Cc1ccc(C2CN(c3ccccc3)CC2C(=O)c2ccc(F)cc2)cc1 (stereo not given) | n | n | n | n | n | n
CC(C)CCN(C)c1ccc(/C=N/n2cnnc2)cc1 | n | 99 | 95 | n | n | n
Cc1ccc2cc(CN(CC3CCCO3)S(=O)(=O)c3c(C)ccc4nsnc34)c(=O)[nH]c2c1 (stereo not given) | n | n | 52.3 | n | n | n
Clc1ccc(-c2n[nH]c3c2CCC3)cc1Cl | n | n | n | n | n | n
Cc1ccc(/C=N/Nc2cccc3cccnc23)c(O)c1 | n | n | n | n | n | n
COc1ccc(N(CC(=O)Nc2cccc(SC)c2)S(C)(=O)=O)cc1 | n | 94 | 89 | n | x | x
O=C1CSC(=O)N1CC(O)COc1ccc(Cl)cc1 (stereo not given) | n | 54 | n | n | n | n
O=C(NC1CCCc2ccccc21)c1cccc(S(=O)(=O)N2CCN(c3ccccc3)CC2)c1 (stereo not given) | n | n | 82 | n | n | n
SMILES | CYP2C19 act | CYP2C19 inh | CYP2C9 inh | CYP2C9 activ | sEH activator | sEH inhibitor
Cc1ccc(C)c(S(=O)(=O)NCc2ccncc2)c1 | n | 83 | n | n | n | n
COc1ccc2cnn(-c3ccc(C)cc3)c(=O)c2c1OC | n | n | 65 | n | n | n
COc1ccc(CCNC(=S)NC(=O)c2ccccc2)cc1OC | n | 60.9 | n | n | n | n
O=C(O)C1CC(=O)N(Cc2cccs2)C1 (stereo not given) | n | n | n | n | x | x
CCc1cc(-c2n[nH]c(=S)n2N)n(C)n1 | n | n | n | n | n | n
O=C(c1ccc(Cl)cc1)C1CCN(C(=O)C2CC2)CC1 | n | 82.7 | n | n | n | n
O=C(c1ccco1)N1CCC(c2nc(-c3ccccc3Cl)no2)CC1 | n | n | 57 | n | n | n
CC(C)CCOCC(=O)Nc1cccc(C(=O)O)c1 | n | n | n | n | x | x
COC(=O)c1c(NC(=O)c2ccco2)sc2c1CCC2 | n | n | n | n | n | n
O=C(CSc1nnc2ccccn12)NCc1cccs1 | n | n | n | n | x | x
CC(C)C(c1nnnn1C(C)(C)C)N1CCN(c2cccc(Cl)c2)CC1 (stereo not given) | n | 70 | 98 | n | n | n
O=C(COC(=O)c1ccc(Cl)c(S(=O)(=O)N2CCCC2)c1)NC1CCCC1 | n | 65 | n | n | n | n
COc1ccc(NC(=O)CCNS(=O)(=O)c2ccc(Br)s2)cc1 | n | n | 68 | n | n | n
Cn1c(=O)c2c(nc(Oc3ccccn3)n2C)n(C)c1=O | n | n | n | n | x | x
Clc1ccc(-c2onc3c2CCCC3)cc1 | n | n | n | n | n | n
COc1ccc(OC)c(C(c2nnnn2CCc2ccccc2)N2CCC(C(N)=O)CC2)c1 (stereo not given) | n | n | n | n | n | n
O=C(CCCn1c(=S)[nH]c2cc3c(cc2c1=O)OCO3)N1CCN(c2ccc(F)cc2)CC1 | n | n | 72.5 | n | x | x
CC(C)(C)NC(=O)NC(=O)COC(=O)c1cc(=O)[nH]c2ccccc12 | n | n | n | n | n | n
CCOCc1cn(CC(=O)c2ccc(Cl)cc2)c(C)nc1=N | n | n | n | n | n | n
COc1cccc(C(=O)Nc2ccc(F)cc2F)c1 | x | x | x | x | n | n
Cn1c(C(=O)OC(C(=O)NCc2ccco2)c2ccncc2)cc2sccc21 (stereo not given) | n | 98 | 90 | n | n | n
COc1ccc(N=C2SC(C(N)=O)CC(=O)N2CCc2ccc(OC)c(OC)c2)cc1 (stereo not given) | n | 63.9 | n | n | n | n
CCOc1cc(/C=N/NC(=O)COc2ccc(Cl)cc2)ccc1OS(=O)(=O)c1ccccc1 | n | 82 | n | n | n | n
O=C(OCCN=C1NS(=O)(=O)c2ccccc21)c1ccccc1 | n | n | 85 | n | n | n
CCCc1nnc(SCc2ccc(OC)cc2)n1N | n | 51 | n | n | n | n
SMILES | CYP2C19 act | CYP2C19 inh | CYP2C9 inh | CYP2C9 activ | sEH activator | sEH inhibitor
O=S(=O)(c1ccccc1)N1CCN(c2nc3ccccc3s2)CC1 | n | n | n | n | n | n
O=C(Nc1ccccc1)N1CCC(c2nc(-c3ccc(S(=O)(=O)N4CCOCC4)cc3)no2)CC1 | n | n | n | n | x | x
COc1cc(OC)cc(C(=O)OCC(=O)Nc2ccc(N3CCCCC3)cc2)c1 | n | n | n | n | n | n
COc1ccc2c(c1)N(C)C(=O)CC(c1ccccc1)=N2 | n | 94.3 | 97.9 | n | n | n
COc1ccc2cc(CN(Cc3cccnc3)Cc3nnnn3Cc3ccccc3)c(=O)[nH]c2c1 | n | 93 | 90 | n | n | n
CC1(C)C(=O)Nc2ccccc2N1C(=O)COC(=O)c1ccc(Cl)c(S(=O)(=O)NCc2ccccc2)c1 | n | n | 93 | n | n | n
CCOc1ccc2nc(Nc3nc(CSc4nnnn4-c4ccccc4)cc(=O)[nH]3)nc(C)c2c1 | n | 53.3 | 51.1 | n | n | n
Nc1nonc1-c1noc(COc2ccccc2Cl)n1 | n | 86 | n | n | n | n
CCn1nnc(NC(=O)c2cc3ccccc3o2)n1 | n | n | n | n | n | n
O=C(Nc1cccc(Cl)c1)N1CCN2C(=O)c3ccccc3C12c1ccccc1 (stereo not given) | n | n | 57 | n | x | x

High-throughput results deposited in PubChem BioAssay by several laboratories.
